The sample as a whole holds a higher share of hits than the screen did.
TDP1 inh: qHTS Assay for Inhibitors of Tyrosyl-DNA Phosphodiesterase (TDP1); Tyrosyl-DNA phosphodiesterase 1 (Homo sapiens), Q9NUW8; recombinant TDP1, AlphaScreen DNA substrate cleavage; Potency, µM (titrated, usually from 130 µM), for the others: top-dose activity change, negative = inhibition, most hits filed as inhibitors; 350,000 tested, 0.28% active; further: nearly all actives have a fitted effect of over 40% in size
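Enzyme-compound mixtures sat 15 min at room temperature, followed by a 5 min reaction with 15 nM final substrate and 10 min with AlphaScreen beads. Recombinant human Tdp1 was used at 1 nM final.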
BLM inh: qHTS Assay for Inhibitors of Bloom's syndrome helicase (BLM). RecQ-like DNA helicase BLM (Homo sapiens), P54132. recombinant BLM DNA unwinding, fluorescence dequenching. Potency, µM (top dose mostly 56.1 µM), for the others: at the highest dose activity change, negative = inhibition, most hits filed as inhibitors. 350,000 tested, 0.2% active. AID 2528, 2010;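 further: plate controls were vehicle for no effect and no enzyme for full effect; nearly all actives have a fitted effect of over 35% in size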
L3MBTL1 inh: qHTS Assay for the Inhibitors of L3MBTL1. AlphaScreen L3MBTL1–H3K9me1 peptide binding. Potency, µM (doses to about 57.1 µM), for inactives: top-dose activity, negative = inhibition, hits mostly inhibitors. 230,000 tested, 0.66% active; further: nearly all actives have a fitted effect of over 60% in size
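AlphaScreen assay: L3MBTL1 (50 nM final) was preincubated 30 min at room temperature with biotinylated H3(1-15)K9me1 peptide (75 nM final), then 30 min with library compounds; streptavidin donor and nickel chelate acceptor beads (10 ug/mL final) added, 30 min dark.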
RECQ1 inh: qHTS Assay for Inhibitors of RecQ-Like Dna Helicase 1 (RECQ1). RECQ1 DNA unwinding, red fluorescence kinetic read. Potency, µM (series often up to 57.3 µM), without a hit: top-dose activity, negative = inhibition, actives largely listed as inhibitors. ATP-dependent DNA helicase Q1 (Homo sapiens), P46063. 240,000 tested, 0.54% active. AID 2549, 2010;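 further: plate controls were vehicle for no effect and no enzyme for full effect; nearly all actives have a fitted effect of over 30% in size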
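RECQ1T1 50 nM; forked duplex (20 bp + 30-nt ss tails) 200 nM, ATP 2 mM final; pH 8.0, 2 mM MgCl2, 2.5 ug/ml poly(dI-dC); 15 min compound preincubation; discontinuous kinetic read over 2 h at RT.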
APEX1 inh: qHTS Assay for Inhibitors of the Human Apurinic/apyrimidinic Endonuclease 1 (APE1) | Potency, µM (titrated, usually from 65.8 µM), without a hit: at the highest dose activity change, negative = inhibition, most hits filed as inhibitors | 350,000 tested, 0.35% active | recombinant APE1, TAMRA/BHQ-2 abasic DNA cleavage fluorescence | DNA repair nuclease/redox regulator APEX1 (Homo sapiens), P27695;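 further: plate controls were vehicle for no effect and reference inhibitor for full effect; nearly all actives have a fitted effect of over 55% in size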
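Kinetic fluorescence read (525 ex/598 em nm, three reads 60 s apart) of AP-site incision; signal = third minus first read. Enzyme 0.75 nM, dual-labelled THF duplex 50 nM, compound preincubation 15 min RT.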
JMJD2E inh: qHTS Assay for Inhibitors of Human Jumonji Domain Containing 2E (JMJD2E). Lysine-specific demethylase 4E (Homo sapiens), B2RXH2. JMJD2E catalytic domain, FDH-coupled NADH fluorescence (FDH is formaldehyde dehydrogenase). Potency, µM (series often up to 57.1 µM), for inactives: at the top dose activity change, negative = inhibition, most hits filed as inhibitors. 230,000 tested, 1.6% active. AID 2147, 2009; active means well fitted inhibition curve with a large enough effect, not every such curve was filed as active; inconclusive means small, poorly fitted or top-dose-only effect, or another doubt; inactive means no such curve, though single readings can be large or run the other way;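 further: 0% = wells with enzyme and -100% = buffer wells without enzyme; nearly all actives have a fitted effect of over 50% in size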
An asterisk follows results filed as active; i = inactive; ? = inconclusive; / = no result given; ! = not confirmed by another sample; [ ] = remark or other dose. Unless noted, the call rests on the fitted dose curve; in most records, active means well fitted curve in the direction sought with a large enough effect; inconclusive means small, poorly fitted or top-dose-only effect, or another doubt; inactive means no such curve, though single readings can be large; an effect the other way counts as inactive or inconclusive. Unless noted, on the % scale 0 is the no-effect control and ±100 the full control effect; potency means the concentration at half of the fitted maximal effect.

SMILES	TDP1 inh	BLM inh	L3MBTL1 inh	RECQ1 inh	APEX1 inh	JMJD2E inh
COc1cccc2sc3cc(C#Cc4ccccn4)ccc3c(=O)c12	45µM*	/	-2%	/	-7%	/
O=C(N/N=C\c1ccccc1O)c1ccccc1O	32µM*	-6%	/	-9%	-4%	5µM*
COCCn1c(N)c(S(=O)(=O)c2cccs2)c2nc3ccccc3nc21	7%	?	/	-13%	0%	?
CCOc1ccc(N2CC(NC(=O)C(=O)c3c[nH]c4ccccc34)CC2=O)cc1 (stereo not given)	0%	-2%	/	/	/	/
O=C(/C=C/c1cccs1)NC(=S)NNC(=O)c1ccccc1O	5%	-4%	35µM*	i	?	?
COc1cc(/C=N/NC(=O)c2cccnc2)ccc1OC(=O)c1ccc([N+](=O)[O-])cc1	45µM*	-28%	/	-22%	-3%	-2%
c1ccc(-c2cn3nc4c(nc3n2)CCCC4)cc1	6%	-10%	/	i	-11%	32µM*
CCN(C)c1ccc(/C=N\n2nnnc2N)cc1	50µM*	-7%	-2%[11.4 µM]	i	14%	?
O=C1NC(=O)/C(=C/c2cccn2-c2ccc(P(O)O)cc2)N1	/	/	/	/	38%	/
C[n+]1c2cc(N)ccc2cc2ccc(N)cc21 (tested in a mixture with another compound)	/	/	/	/	25µM*	/
CC(=O)OC1C(N2CCCCC2)c2c(ccc(/C=C/C(=O)N3CCCCC3)c2O)OC1(C)C (stereo not given)	0%	-2%	-9%	5%	-6%	7.1µM*
CCOC(=O)Cc1ccc(NC(=O)N2CC(CC)Oc3ccccc32)cc1 (stereo not given)	3%	3%	/	/	/	/
Cc1ccc(NC(=S)NNC(=O)c2nn(C)c(C)c2Cl)cc1	9%	3%	0%	-8%	1%	13µM*
O=c1nc(/C=C/c2cc([N+](=O)[O-])ccc2Cl)cc(C(F)(F)F)[nH]1	4%	0%	/	-11%	-2%	-1%
O=C(O)c1cccc(NC(=S)N/N=C/c2ccccn2)c1	2%	-1%	20µM*	0%	8%	?
O=C1c2c(O)cc(O)cc2O[C@H](c2ccc(O)c(O)c2)[C@H]1O	-3%	-4%	/	?	?	20µM*
O=C1CCc2cc(S(=O)(=O)Nc3ccc(Cl)cc3)ccc2N1	1%	/	/	/	/	/
Cc1cc2c(N=O)c(NO)ccc2[nH]1	7%	-5%	/	i	-5%	11µM*
COC(CC(=O)NNC(=S)Nc1ccccc1)OC	-2%	1%	11%	14µM*	?	3%
COc1ccc(NC(=O)CSc2nnc(Cc3cccn3C)n2-c2ccc(OC)cc2)cc1	11%	-4%	-12%	1%	-4%	-8%
Cc1ccc(S(=O)(=O)N(CC(=O)NCCSc2ccc(Cl)cc2)c2ccccc2C)cc1	7%	-11%	/	/	/	/
O=C(Cc1cc(=O)[nH][nH]1)N/N=C/c1cccc(Cl)c1Cl	8%	-1%	-2%	0%	-9%	4µM*!
O=C(O)c1ccc(C=C(c2nc3ccccc3s2)c2nc3ccccc3s2)cc1	5%	-12%	-22%	16%	4%	4%
CCOc1ccc(NC(=O)Cn2nc(SC)c(S(=O)(=O)c3ccccc3)c2N)cc1	3%	-9%	/	/	/	/
